Results taken from PubChem BioAssay AID1490 (National Center for Advancing Translational Sciences (NCATS), 2009).
The campaign covered roughly 310,000 compounds. About 11,000 (3.5%) were called active. Another 4% or so got no clear call; they are omitted. Shown is part of a subset that was picked to be rich in actives. The source holds several records for some structures; these can differ, active in one and inactive in another. A number with no mark means an inactive call. Calls come from the whole dose curve; as a rule, active = well fitted inhibition curve with a large enough effect; inconclusive = small, poorly fitted or top-dose-only effect, or another doubt; inactive = no such curve, though single readings can be large or run the other way.

molecular target: 4'-phosphopantetheinyl transferase ffp (Bacillus subtilis) (UniProt Q9F4F7); experiment: qHTS Assay for Inhibitors of Bacillus subtilis Sfp phosphopantetheinyl transferase (PPTase); settings: Biochemical Sfp PPTase activity;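 note: the enzyme is Sfp with the accession as filed and its product quenches rhodamine fluorescence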;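 for largest response in the series, negative = inhibition: 0% = enzyme reaction without inhibitor and -100% = no enzyme wells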
Method in brief: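 Buffer: 50 mM Hepes-Na pH 7.6, 10 mM MgCl2, 0.01% Nonidet P-40, 0.01% BSA. Enzyme 15 nM, pre-exposed to compound 15 min; substrates then added and fluorescence change tracked over 30 min.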
Potency is the fitted concentration of half-maximal effect.

Structure (SMILES) | largest response in the series, negative = inhibition [%] | Potency
COc1cccc(CN2CCN(Cc3ccc4cccc(F)c4n3)CC2CCO)c1 (stereo not drawn) | 13.8 | –
Cc1cccc(C)c1NC(=O)NC1=CCCN1C | 20.1 | –
N#Cc1cccc(NC(=O)CN2CCCCCC2)c1 | 7.01 | –
CCCc1cc(C(=O)Nc2ccc(Cl)cn2)cs1 | 2.86 | –
NS(=O)(=O)c1ccc(CCNC(=O)c2nc(CS(=O)(=O)c3ccc(Cl)cc3)no2)cc1 | 13.4 | –
CCN1C(=O)/C(=c2\s/c(=C3\Sc4ccccc4N3C)c(=O)n2C)N(C)C1=S | 1.11 | –
CCc1ccccc1NC(=O)c1ccc2c(c1)CCN2S(C)(=O)=O | 10.6 | –
COc1cc(C2NC(=O)NC(c3ccccc3)=C2C(C)=O)c(Br)cc1OCC(N)=O (stereo not drawn) | 18.5 | –
O=C(Nc1cccnc1Cl)c1cc(-c2cccc(Cl)c2)on1 | -6.07 | –
C=CCSC1=C(C#N)C(c2cc(Br)c(O)c(OC)c2)CC(=O)N1 (stereo not drawn) | – | 25.1 µM (active)
Cc1c(C=O)c2ccccc2n1CCOc1ccccc1 | -1.13 | –
CCCCN(C)CCNC(=O)C1CCCN(S(=O)(=O)c2cccc3nsnc23)C1 (stereo not drawn) | 11.4 | –
CCOC(=O)c1ccc(NC(=O)Cc2cccs2)cc1 | 0.409 | –
Cc1cccc(OCC(=O)NCCNC(=O)c2cccnc2)c1 | 3.63 | –
COc1ccc(C2/C(=C(/O)c3ccc4c(c3)CC(C)O4)C(=O)C(=O)N2Cc2ccncc2)cc1 (stereo not drawn) | -0.196 | –
NC(=O)CSc1nnc(NC(=O)c2ccc(Br)o2)s1 | 4.59 | –
Cc1ccn(C(CC(=O)c2ccc(Br)cc2)C(=O)O)n1 (stereo not drawn) | – | 22.4 µM (active)
Cc1ccc(N2C(=O)CC(Sc3ncn[nH]3)C2=O)cc1 (stereo not drawn) | – | 56.2 µM (active)
COc1ccccc1CCNC(=O)C1CCN(C(=O)/C=C/c2ccccc2)CC1 | -8.37 | –
COC/C=C/C1=CC2=CC(=O)C(C)(OC(=O)CCC(=O)OC)C(=O)C2=CO1 (stereo not drawn) | -28.3 | 56.2 µM (active)
Nc1nonc1-n1nnc(C(=O)N/N=C\c2ccncc2)c1CN1CCCCC1 | 21.3 | –

Structure (SMILES) | largest response in the series, negative = inhibition [%] | Potency
O=C(NC(=S)Nc1ccccc1C(=O)O)c1ccc(-c2ccc(Br)cc2)o1 | – | 31.6 µM (active)
CCCCCC1CC(COc2ccccc2)OC1=O (stereo not drawn) | 11.1 | –
CCOc1cc(C(=S)N2CCOCC2)ccc1OS(=O)(=O)c1ccc(Br)cc1 | 22.9 | –
CCC(CC)COC(=O)C1=C(C)NC(=O)NC1c1ccc([N+](=O)[O-])cc1 (stereo not drawn) | 7.14 | –
COc1ccc2oc(=N)c(C(=O)Nc3ccc(Br)cc3)cc2c1 | 17.1 | –
O=C(O)CCCn1cc(NC(=O)COc2cccc(Cl)c2)cn1 | 12.9 | –
CC/C(C)=N/Nc1nc2sc3c(c2c(=O)[nH]1)CC(C)(C)OC3 | – | 39.8 µM (active)
COc1cc(C(=S)N2CCOCC2)cc(OC)c1OC(=O)c1cc([N+](=O)[O-])cc([N+](=O)[O-])c1 | 4.17 | –
O=[N+]([O-])c1cc(Cl)cc(/C=N/NC(=S)Nc2cc(S(=O)(=O)N3CCOCC3)ccc2Cl)c1O | – | 56.2 µM (active)
FC(F)(F)c1cccc(Nc2ncnc3ccccc23)c1 | 5.92 | –
COc1cccc(-n2c(N)cc(=O)nc2SCC(=O)Nc2cc(C)on2)c1 | 21.7 | –
COc1cc(/C=N/NC(=O)c2cccnc2)ccc1OC(=O)c1cccc(Br)c1 | 9.75 | –
C[C@H]1Cc2c(COc3ccccc3)nc3c(c2CO1)CN(C(=O)Nc1cccc(C#N)c1)CC3 | 13.6 | –
Cc1ccccc1NC(=S)NC(=O)Cc1ccc(Cl)cc1 | 1.33 | –
COCCn1c(C)cc(C2=NNC(=Nc3ccc(F)cc3)SC2)c1C | – | 50.1 µM (active)
Cc1nn(-c2ccccc2)c(Cl)c1/C=N/NC(=O)c1nn(C)cc1[N+](=O)[O-] | -3.09 | –
CCc1c(C)[nH]c(=S)c(C#N)c1C | – | 12.6 µM (active)
O=C(c1ccc(F)cc1)N1CCCC(C(=O)N2CCCCC2)C1 (stereo not drawn) | 1.26 | –
CCOC(=O)c1sc(=S)n(-c2cccc(OC)c2)c1N | – | 39.8 µM (active)
Cc1ccc(NC(=S)NC(=O)/C=C/c2ccc(Cl)cc2)cc1 | -9.72 | –
CC(O)COc1ccccc1 (stereo not drawn) | 12.6 | –

Structure (SMILES) | largest response in the series, negative = inhibition [%] | Potency
Cc1cc(=O)[nH]c(=S)[nH]1 | – | 31.6 µM (active)
COc1ccc2c(C)cc3nnnn3c2c1 | 7.5 | –
COCCCNCCOCCOc1ccc(Cl)cc1Br | 1.66 | –
CNc1nnc(-c2ccco2)s1 | 5.68 | –
COc1cccc(-n2c(=S)sc3c(=O)n(-c4ccccc4C)c(SCC(=O)O)nc32)c1 | 4.84 | –
CCCCOP(=O)(c1ccc(N(C)C)cc1)C(O)c1cc(OC)ccc1OC (stereo not drawn) | 4.86 | –
CCCn1c(SCC(=O)N2CCc3ccccc32)nnc1-c1ccncc1 | 15.4 | –
Cc1noc(C)c1/C=N/Nc1ccc2ccccc2n1 | 25.3 | –
O=C(Nc1cc(-c2nc3ncccc3o2)ccc1Cl)c1ccco1 | 0.0878 | –
COCCOC(=O)c1sc(=S)n(CCOC)c1N | – | 25.1 µM (active)
CC(=O)Nc1ccc(S(=O)(=O)NC2Cc3ccccc3C2)cc1 | 10.7 | –
Cc1sc2nc(SCCO)n(-c3ccccc3)c(=O)c2c1C | 27.7 | –
Cc1ccc(NC(=O)CSc2nnc(CNC(=O)c3ccccc3F)o2)cc1Cl | 12.4 | –
Cc1cccc(CNc2cc(-c3ccccc3Cl)ncn2)c1 | 20.2 | –
Cc1ccccc1NC(=O)C1CCCN(C(=O)NCc2ccccc2)C1 (stereo not drawn) | -0.998 | –
CC1CCCN(CCOCCOc2ccccc2-c2ccccc2)C1 (stereo not drawn) | -31.6 | –
CCOC(=O)c1ccc(NC(=O)CNC(=O)c2ccco2)cc1 | 7.8 | –
COc1ccc(S(=O)(=O)N2CCN(C)CC2)c(C)c1 | 13.7 | –
CC1CCN(C(=S)NC(=O)c2ccccc2Br)CC1 | 14.1 | –
O=[N+]([O-])c1ccccc1/C=N/n1c(COc2ccccc2)n[nH]c1=S | – | 56.2 µM (active)
